# Laboratory results as given in paper PMC4336329 (PLoS ONE, 2015).
# About 2,200 (0.71%) of roughly 310,000 compounds showed an effect of 50% or more. The effect is printed as a negative number. This excerpt belongs to a sample that is enriched for strong results.
# Target: human ether-à-go-go-related gene (hERG) potassium channel (human, UniProt Q12809)
# Assay: primary screen, population patch clamp on CHO cells stably expressing hERG; higher = less effect of the substance
# human ether-à-go-go-related gene (hERG) potassium channel, sequence (Q12809 whole entry, looked up): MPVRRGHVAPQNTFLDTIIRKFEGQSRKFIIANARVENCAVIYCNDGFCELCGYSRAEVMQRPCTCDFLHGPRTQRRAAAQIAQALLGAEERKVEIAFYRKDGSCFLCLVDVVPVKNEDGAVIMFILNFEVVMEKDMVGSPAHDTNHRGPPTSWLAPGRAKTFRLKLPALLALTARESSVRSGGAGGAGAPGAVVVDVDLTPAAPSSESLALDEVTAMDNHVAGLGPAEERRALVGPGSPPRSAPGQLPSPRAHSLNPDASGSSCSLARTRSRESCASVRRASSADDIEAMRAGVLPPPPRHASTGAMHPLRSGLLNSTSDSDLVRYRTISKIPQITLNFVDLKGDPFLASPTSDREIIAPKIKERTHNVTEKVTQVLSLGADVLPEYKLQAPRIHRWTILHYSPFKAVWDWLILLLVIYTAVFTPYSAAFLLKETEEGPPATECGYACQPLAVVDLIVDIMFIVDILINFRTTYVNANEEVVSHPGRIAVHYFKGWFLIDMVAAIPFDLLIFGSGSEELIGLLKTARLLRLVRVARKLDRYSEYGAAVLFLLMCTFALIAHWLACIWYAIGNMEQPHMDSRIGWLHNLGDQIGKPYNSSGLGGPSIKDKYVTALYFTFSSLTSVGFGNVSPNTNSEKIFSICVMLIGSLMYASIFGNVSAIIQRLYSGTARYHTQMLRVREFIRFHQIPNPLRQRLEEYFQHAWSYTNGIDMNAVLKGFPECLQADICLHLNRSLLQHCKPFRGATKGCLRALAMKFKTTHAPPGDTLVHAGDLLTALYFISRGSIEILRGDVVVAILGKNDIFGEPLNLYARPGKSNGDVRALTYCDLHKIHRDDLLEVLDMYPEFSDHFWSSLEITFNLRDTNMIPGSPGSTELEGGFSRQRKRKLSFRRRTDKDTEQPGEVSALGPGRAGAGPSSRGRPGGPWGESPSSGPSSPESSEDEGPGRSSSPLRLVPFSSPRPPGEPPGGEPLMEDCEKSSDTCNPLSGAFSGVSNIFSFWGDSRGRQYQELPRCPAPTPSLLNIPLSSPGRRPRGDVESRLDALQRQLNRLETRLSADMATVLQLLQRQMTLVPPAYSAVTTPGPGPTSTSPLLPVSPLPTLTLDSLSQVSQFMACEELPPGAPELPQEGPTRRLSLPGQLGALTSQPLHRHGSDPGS
row,SMILES,"hERG current change (%, negative = inhibition) at 1uM [%]"
1,CCN1C(=O)c2ccc(C(=O)NCc3ccco3)cc2C1=O,11
2,Nc1nc(N)c(N=Nc2ccc(C(=O)O)cc2)c(N)n1,8.04
3,CCc1ccc(CNCc2cccnc2)cc1,9.07
4,O=C(COn1nnc2ccc(Cl)cc21)NCc1ccccc1,0.51
5,Cc1ccc2c(c1)NC(=O)C(CC(=O)NCCCN1CCCC1)O2 (stereo not drawn),12.4
6,O=C(O)CCn1cc(/C=C/C(=O)c2ccc(Cl)cc2)c(-c2cccc(Br)c2)n1,14.7
7,O=C(O)CSc1nnc(SCc2cccc3ccccc23)s1,6.81
8,COC(=O)C1CCN(C(=O)/C=C/c2ccccc2)CC1,11.1
9,Cc1ccc(C(=O)NC2CCCN(c3ccc(C(F)(F)F)cn3)C2)cn1 (stereo not drawn),2.48
10,CC[n+]1c(/C=C/Nc2ccccc2)sc2ccccc21.[I-],-62.8
11,Cc1ccccc1CC1(CO)CCCN(C(=O)c2ccccc2N(C)C)C1 (stereo not drawn),10.9
12,COc1ccc(CN(C)C(c2ccccc2)c2nnnn2-c2ccccc2C)c(OC)c1C (stereo not drawn),11.5
13,CCOCCCNc1nc2nc3ccc(C)cn3c(=O)c2cc1C(=O)NCC1CCCO1 (stereo not drawn),-76
14,O=C(CCc1ccccc1)Nc1ccc2ccccc2n1,-2.39
15,NC(=NCCc1ccc(Cl)cc1)NS(=O)(=O)c1ccccc1,9.74
16,O=C(Cc1ccc(F)cc1)Nc1c(C(=O)N2CCN(c3ncccn3)CC2)oc2ccccc12,-8.61
17,Cc1c(C2N3CC4(C)CN2CC(C)(C3)C4=O)c2ccccc2n1C (stereo not drawn),-15.5
18,O=C(Nc1ccc(-c2csc(-c3ccccc3)n2)cc1)c1ccccc1Cl,16.9
19,COc1cc(Nc2c3c(nc4ccccc24)CCC3)cc(OC)c1OC,-19.4
20,O=C(Nc1ccc2c(c1)OCO2)C1CCN(C(=O)c2ccc(Br)cc2)CC1,-42.3
21,O=C(CSc1nc2c(sc3ccccc32)c(=O)n1CCO)NCc1ccco1,-1
22,CCOC(=O)c1sc2ncnc(N3CCN(CC)CC3)c2c1C,-9.54

row,SMILES,"hERG current change (%, negative = inhibition) at 1uM [%]"
1,CCOc1ccc(C(=O)NCC(=O)N2CCN(C/C=C/c3ccccc3)CC2)cc1OCC,-1.35
2,O=C1CC2(CCN(C(=O)c3cccc(Cl)c3)CC2)Oc2ccccc21,-46.6
3,Fc1cccc(CCN2C(=S)NC[C@@H]2CC2CCCCC2)c1,8.53
4,CCN(C(=O)CSc1nc2cc(Cl)ccc2c(=O)n1Cc1ccco1)C1CCS(=O)(=O)C1 (stereo not drawn),-70.2
5,Cc1nc2nc(C)c(CCC(=O)NC3CCCCC3)c(C)n2n1,9.07
6,CCOC(=O)c1cnc2ccccc2c1NCc1ccco1,-14.7
7,CN(C)/N=C/C=C1\CCC/C(=C/c2cccs2)C1=O,7.9
8,Cc1ccc(-c2nn3c(C)nnc3s2)cc1NC(=O)COc1ccc(Cl)cc1,-74.3
9,Cc1ccc(-c2nc(CS(=O)CC(=O)NCCN3CCCCCC3)c(C)o2)cc1 (stereo not drawn),15.5
10,Cc1cc(C)n2c(SCC(=O)NC3CCCC(C)C3C)nnc2n1 (stereo not drawn),12.4
11,Cc1cc(C)cc(NC(=S)NC2CC3CCCC(C2)N3CC(C)C)c1 (stereo not drawn),11.3
12,C=CCN1CCN(C(c2cc(OC)ccc2OC)c2nnnn2CC2CCCO2)CC1.Cl (stereo not drawn),12.4
13,CC(C)C[C@H]1CN=C(Nc2ccccc2)N1CCC(C)c1ccccc1 (stereo partly drawn),-8.04
14,COc1ccc(OCC(=O)Nc2ccc(N3CCN(C(=O)c4ccccc4)CC3)c(Cl)c2)cc1,9.86
15,CCOC(=O)CSc1nc2c(c(=O)[nH]c(=O)n2C)n1CCCc1ccccc1,1.75
16,Cc1ccc2c(c1)N(C(=O)CCC(=O)NCc1cccnc1)CCO2,-4.63
17,COc1cccc(NC(=O)CNS(=O)(=O)c2ccc3nc(C)sc3c2)c1,14.5
18,Cc1ccccc1N1C(=O)c2ccccc2NC1c1ccncc1 (stereo not drawn),13
19,C#CC1CN(Cc2ccccc2)CC(C#C)N1C.Cl (stereo not drawn),15.1
20,CCOC(=O)C1CCCCN1C(=O)CCc1c(C)nc2cc(-c3ccccc3)nn2c1C (stereo not drawn),-14
21,Cc1nn2c(-c3ccc(Cl)cc3Cl)nnc2s1,-0.908
22,CCn1ncc(NC(=O)Nc2cccc(C(F)(F)F)c2)c1C(N)=O,5.39

row,SMILES,"hERG current change (%, negative = inhibition) at 1uM [%]"
1,CCOc1ccc(N(C(=O)c2cnccn2)C(C(=O)NC2CCCCC2)c2ccc(O)cc2)cc1 (stereo not drawn),12.4
2,CC1CCC(C(C)C)C(OC(=O)Cn2c(-c3ccccc3)[n+](C)c3ccccc32)C1.[Cl-] (stereo not drawn),-42.1
3,CCCCNC(=O)C1CCCN1C(=O)Nc1ccccc1 (stereo not drawn),0.208
4,Cc1cccc(CN2CCN(CC(=O)NCc3ccc(F)cc3)C2=O)c1,7.12
5,COc1ccc(C(=O)CSc2nnc(-c3cc4ccccc4cc3O)n2Cc2ccco2)cc1,-16.2
6,Cc1cc(N2CCN(S(=O)(=O)c3ccc(Br)cc3)CC2)n2ncnc2n1,-84.8
7,CC(C)c1ccc(-c2nc(N3CCCCCC3)nc3n[nH]c(N)c23)cc1,10.2
8,Fc1ccc(Cn2nnnc2C(c2cccs2)N2CCN(C3CCCCC3)CC2)cc1 (stereo not drawn),-51.6
9,Cc1ccc(-c2nc3cccnc3o2)cc1NC(=O)COc1ccc(C(C)(C)C)cc1,7.31
10,C=CCOn1c(C)c(C(C)=O)c2c3nonc3ccc21,13.1
11,CCOC(=O)C1CCN(S(=O)(=O)c2cc(F)ccc2OC)CC1,8.83
12,Cc1cccc(-n2c(SCC(=O)Nc3nonc3C)nnc2-c2ccoc2C)c1,-81.9
13,COc1ccccc1/C=C/C=N/NC(=O)c1cccs1,16.1
14,CC(=O)N1CCN(C(=O)c2ccc(OC3CCN(CCc4ccccc4)CC3)cc2)CC1,14.6
15,CCOC(=O)C1CCN(CC(=O)c2ccc(O)c(C)c2O)CC1,12.3
16,COc1cc2c(cc1OC)CN(c1nc(CN3CCCC3)nc3sc(C)c(C)c13)CC2,-22.9
17,Cc1ccc(Cn2c(=N)c(C(=O)NCc3ccco3)cc3c(=O)n4ccccc4nc32)cc1,-67.9
18,CCn1c(=O)c(C(=O)CN2CCN(Cc3ccc4c(c3)OCO4)CC2)c(N)n(Cc2ccccc2)c1=O,-67.4
19,O=C(CNCc1cccc2ccccc12)Nc1ccccc1[N+](=O)[O-],1.68
20,O=C(CN1CCN(C(=O)c2cccc(-n3cnnn3)c2)CC1)Nc1ccccc1Cl,-92.9
21,Cl.N=c1n(CCN2CCCCC2)c2ccccc2n1CC(O)c1cccc(Br)c1 (stereo not drawn),-41.7
22,COc1ccc(N2CCN(CCCNC(=O)Nc3ccccc3)CC2)cc1,-50.5

row,SMILES,"hERG current change (%, negative = inhibition) at 1uM [%]"
1,CCCn1ncc(CN2CCC(C(=O)Nc3cccc(-c4cccc(F)c4)c3)CC2)c1C,-60.6
2,CO/N=C(\Cn1ncc(NC2CCCCC2)c(Br)c1=O)c1ccc(Cl)cc1,-1.74
3,CCOc1ccc(NC(=O)CN(C)C(=O)c2ccc(-c3ccc(C(C)=O)cc3)o2)cc1OCC,10.5
4,OCCC1CN(Cc2cccn2-c2cccnc2)CCN1CCc1ccccc1 (stereo not drawn),-37.5
5,COc1ccc(C2c3ccc(O)cc3Oc3ncn4nc(-c5ccncc5)nc4c32)cc1OC (stereo not drawn),-0.788
6,COC(C[C@@H]1O[C@@H]1[C@H](O)COCc1ccccc1)OC,10.5
7,O=C(CSc1nc2ccccc2c(=O)n1CCCO)NCc1ccccc1,-4.26
8,CC(=O)c1cc(CN2CCC(n3nccc3NC(=O)c3ccccc3C)CC2)cs1,-15.8
9,C=CCn1c(SCC(=O)Nc2ccc3c(c2)CCC3)nnc1-c1cccs1,-83.5
10,CS(=O)(=O)N(CC(=O)Nc1cccc(F)c1)Cc1ccccc1,20.1
11,CCN(CC)CCNS(=O)(=O)c1ccc2[nH]cc(C(=O)O)c(=O)c2c1,10.9
12,CCn1cc(Br)c(C(=O)N(C)Cc2ccccc2)n1,11.4
13,Cc1cc(=O)[nH]c(N/N=C/c2c[nH]c3ccccc23)n1,9.01
14,O=C(O)C(=O)O.c1ccc(-c2ccccc2OCCCN2CCCC2)cc1,-49.4
15,CC1CC1C(=O)Nc1nc(-c2cccs2)c(-c2cccs2)s1 (stereo not drawn),7.23
16,Cc1cc(C(=O)N2CC(C)CC(C)C2)n(-c2ccccc2)n1 (stereo not drawn),16.6
17,Cc1nn(-c2ccccc2)c(Cl)c1/C=N/O,4.67
18,COc1cc(OC)cc(-c2nc(SCC(=O)Nc3ccccc3F)n[nH]2)c1,11.9
19,Cn1c(=O)n(C)c2cc(S(=O)(=O)NCC(=O)O)ccc21,4.84
20,COc1ccc(C[C@H]2CN3C(=NC[C@H]3C)N2CCNC(=O)c2ccc(C)c(Br)c2)cc1,-70.9
21,Nc1nccnc1C(=O)N/N=C/c1ccco1,13.2
